Test [1] deals with rat Gamma-Aminobutyric Acid Type A Receptor, Non-Selective (GABAR-NonSelective), Gabra1 (gene 29705) (UniProt P62813). The experiment in a line: NVS_LGIC_rGABAR_NonSelective: NovaScreen (NVS) Ligand-Gated Ion Channel Assay for rat Gamma-Aminobutyric Acid Type A Receptor, Non-Selective (GABAR-NonSelective) (AID 2283326). Put shortly:
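Compounds were first screened in duplicate at 25 uM, with actives run as singleton concentration series (max 50 uM). Binding of a radioligand to rat whole-brain GABA-A preparation was measured by filtration and scintillation counting after 1 h, DMSO baseline.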

Test [2] has as its target human Peripheral-type Benzodiazepine Receptor (PBR), TSPO (gene 706) (UniProt P30536). The experiment in a line: NVS_MP_hPBR: NovaScreen (NVS) Membrane Protein Assay for human Peripheral-type Benzodiazepine Receptor (PBR) (AID 2283331).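 Also: hits reduce radioligand binding relative to DMSO baseline.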 Put shortly: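 Using human colon-derived membranes, this one-endpoint binding test reads radioligand loss by scintillation after 1 h. Screening started at 25 uM in duplicate, with positive and negative controls on every plate, and actives moved to dose series.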

For test [3], the target named is rat Peripheral-type Benzodiazepine Receptor (PBR), Tspo (gene 24230) (UniProt P16257). The experiment in a line: NVS_MP_rPBR: NovaScreen (NVS) Membrane Protein Assay for rat Peripheral-type Benzodiazepine Receptor (PBR) (AID 2283335). Put shortly:
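Competitive displacement of specific radioligand from rat kidney membrane PBR, read by filtration and scintillation after 1 h. Compounds first tested at 25 uM in duplicate, then in concentration series; signal loss relative to DMSO.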

Test [4] in a line: NVS_IC_rCaBTZCHL: NovaScreen (NVS) Ion Channel Assay for Calcium Channel, Type L, Benzothiazepine Site (CaBTZCHL) (AID 2283337). Put shortly: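 Test chemicals were added to rat cortical membranes and incubated 1.5 h with a tritiated or iodinated radioligand for the benzothiazepine site. Bound ligand was separated by filtration and counted. Actives from the 25 uM duplicate screen were retested in concentration series.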

The target in test [5] is rat Glutamate, MK-801 Agonist Site (GluNMDA_MK801), Grin1 (gene 24408) (UniProt P35439). The experiment in a line: NVS_LGIC_rGluNMDA_MK801_Agonist: NovaScreen (NVS) Ligand-Gated Ion Channel Assay for rat Glutamate, MK-801 Agonist Site (GluNMDA_MK801) (AID 2283340). The procedure, abridged:
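Rat forebrain membrane preparation; MK-801-site radioligand binding read by filtration and scintillation after 1.5 h. Single-point 25 uM duplicate screen, followed by singleton concentration series to 50 uM max; DMSO baseline.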

In test [6] the target is rat Glycine Receptor, Strychnine-sensitive (GlyRStrySens), Glra1 (gene 25674) (UniProt P07727). The experiment in a line: NVS_LGIC_rGlyRStrySens: NovaScreen (NVS) Ligand-Gated Ion Channel Assay for rat Glycine Receptor, Strychnine-sensitive (GlyRStrySens) (AID 2283341). The procedure, abridged: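 Radioligand displacement on rat spinal cord membranes, 1 hr, filter scintillation read-out. Single-concentration duplicate screen at 25 uM; chemicals meeting threshold (e.g., 30% inhibition) rerun in concentration-response up to 50 uM. Loss of binding fitted versus DMSO.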

For the next test, the system named is NCBI gene 100848466. In words: NVS_NR_bPR: NovaScreen (NVS) Nuclear Receptor Binding Assay for bovine Progextron Receptor (PR) (AID 2283343).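 As to AC50: actives lower bound radioligand signal below DMSO meaning displacement of the label.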 The procedure, abridged:
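Steps: bovine uterine membranes were dosed with chemical alongside radioligand, incubated 18 hours, then radiodetected by scintillation counting. Initial testing used 25 uM in duplicate; confirmed actives were rerun as concentration series.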

For test [7], the target named is human Constitutive Androstane Receptor (CAR), NR1I3 (gene 9970) (UniProt Q14994). The experiment in a line: NVS_NR_hCAR_Antagonist: NovaScreen (NVS) Nuclear Receptor Binding Assay for human Constitutive Androstane Receptor Antagonism (CAR) (AID 2283344). Put shortly:
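Single 25 uM duplicate primary screen, with concentration-series follow-up on actives. Cell-free binding format run in antagonist mode, TR-FRET signal taken 1 h post-dose; activity is signal loss relative to DMSO.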

Test [8] deals with bovine Estrogen Receptor (ER), ESR1 (gene 407238) (UniProt P49884). The experiment in a line: NVS_NR_bER: NovaScreen (NVS) Nuclear Receptor Binding Assay for bovine Estrogen Receptor (ER) (AID 2283345).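 Also: actives lower the bound radioligand count which means they displace the ER ligand.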 Put shortly:
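Cell-free radioligand binding with receptor from bovine uterine membranes, read by scintillation counting 18 h after dosing. Loss of specific binding was scored against DMSO; primary screen at 25 uM in duplicate, actives then run as concentration series.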

Test [9] concerns the target chimpanzee Androgen Receptor (AR), AR (gene 747460) (UniProt O97775). In words: NVS_NR_cAR: NovaScreen (NVS) Nuclear Receptor Binding Assay for chimpanzee Androgen Receptor (AR) (AID 2283346).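 Also: radioligand displacement from AR measured by scintillation counting in a cell-free assay.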 The procedure, abridged:
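Cell-free radioligand displacement using receptor protein extracted from Sf9/Sf21 cells; bound radioligand measured by scintillation counting 72 hours after chemical dosing. Loss of signal versus DMSO baseline indicates binding; primary screen single-concentration in duplicate at 25 uM, actives followed in concentration series.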

In test [10] the target is rat Thyrotropin Releasing Hormone Receptor (TRH), Trhr (gene 25570) (UniProt Q01717). The experiment in a line: NVS_GPCR_rTRH: NovaScreen (NVS) G Protein-Coupled Receptor Assay for rat Thyrotropin Releasing Hormone Receptor (TRH) (AID 2283329).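 Also: hit means lower bound tracer signal versus DMSO baseline.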 The procedure, abridged:
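Cell-free radioligand binding on rat forebrain membranes; bound tracer measured by filter-based scintillation counting 4 hours after dosing. Loss of signal versus DMSO baseline indicates displacement; primary screen at 25 uM in duplicate, actives then run in concentration series.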

The target of test [11] is Glutamate receptor ionotropic, kainate 1 (Rattus norvegicus) (UniProt P22756). In words: NVS_IC_rKAR: NovaScreen (NVS) Ion Channel Assay for rat Kainic Acid Receptors (KAR) (AID 2283334; active = hit-call score of the fitted dose curve at least 0.9, where 1 is the maximum; inactive = score below 0.9). Put shortly:
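Rat forebrain membrane preparation incubated 1 h with radioligand and test chemical; bound signal read by filtration and scintillation. Single-concentration screen at 25 uM, then concentration series to 50 uM maximum.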

The target of test [12] is bovine Gamma-Aminobutyric Acid Type A Receptor Agonist (GABAR Agonist), GABRA1 (gene 780973) (UniProt P08219). The experiment in a line: NVS_LGIC_bGABAR_Agonist: NovaScreen (NVS) Ligand-Gated Ion Channel Assay for bovine Gamma-Aminobutyric Acid Type A Receptor Agonist (GABAR Agonist) (AID 2283338). The procedure, abridged:
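Radioligand binding to bovine cerebellar membranes in agonist format, read by filter-based scintillation counting after 1 h. Primary screen in duplicate at 25 uM, with actives followed in concentration series. Gain of signal versus DMSO.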

The subject of test [13] is guinea pig Histamine Receptor (H2), gene 100729734. The experiment in a line: NVS_GPCR_gH2: NovaScreen (NVS) G Protein-Coupled Receptor Assay for guinea pig Histamine Receptor (H2) (AID 2283342). The procedure, abridged: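 Guinea pig striatal membrane preparation with specific radioligand; bound counts measured by filtration and scintillation 1 h post-dosing, DMSO as baseline. Chemicals passing a 25 uM duplicate screen were titrated to a 50 uM maximum.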

Test [14] deals with Voltage-gated inwardly rectifying potassium channel KCNH2 (Homo sapiens) (UniProt Q12809). In words: NVS_IC_hKhERGCh: NovaScreen (NVS) Ion Channel Assay for human Potassium Channel ERG (KhERGCh) (AID 2283333). Put shortly:
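Membranes from CHO cells expressing human ERG; displacement of radioligand measured by filtration and scintillation after 0.75 h. Single-concentration duplicate screen at 25 uM, then concentration-response for actives; DMSO baseline.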

Test [15] deals with rat Gamma-Aminobutyric Acid Type A Receptor BDZ, alpha 6 site (GABARa6), Gabra6 (gene 29708) (UniProt P30191). The experiment in a line: NVS_LGIC_rGABARa6: NovaScreen (NVS) Ligand-Gated Ion Channel Assay for rat Gamma-Aminobutyric Acid Type A Receptor BDZ, alpha 6 site (GABARa6) (AID 2283339). Put shortly:
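Actives from a 25 uM duplicate screen were retested in concentration series (max 50 uM). Specific radioligand displacement from rat cerebellar membranes was counted by filter-based scintillation at 1 h; DMSO served as baseline.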

Test [16] concerns the target rat Glutamate, NMDA Agonist Site (GluNMDA), Grin1 (gene 24408) (UniProt P35439). In words: NVS_LGIC_rGluNMDA_Agonist: NovaScreen (NVS) Ligand-Gated Ion Channel Assay for rat Glutamate, NMDA Agonist Site (GluNMDA) (AID 2283327). Put shortly:
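Radioligand displacement at the agonist site on rat forebrain membrane preparations, read by filter scintillation after 1 h. Chemicals were first run at 25 uM in duplicate; those passing threshold were titrated to a 50 uM maximum.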

In test [17] the target is rat Oxytocin Receptor (OXT), Oxtr (gene 25342) (UniProt P70536). In words: NVS_GPCR_rOXT: NovaScreen (NVS) G Protein-Coupled Receptor Assay for rat Oxytocin Receptor (OXT) (AID 2283330). Put shortly:
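Binding to rat uterine membrane receptor was followed by scintillation counting of filter-trapped radioligand after 1 h. A 25 uM duplicate single-point screen preceded concentration series with a top of 50 uM. Signal loss was analysed relative to DMSO.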

As usually defined, the AC50 is the midpoint of the concentration-response curve, whichever way the signal moves.

Values joined by “and” are separate entries in the source; they are usually repeats but may differ in a detail not shown here. Identical values can stand only once. Inconclusive results are not listed. Where a structure was tested more than once in an assay, its records may differ in their call. Active and inactive are the calls of the source. The calls were made as follows, unless noted: active = hit-call score of the fitted dose curve at least 0.9, where 1 is the maximum; inconclusive = response in the unintended direction; inactive = score below 0.9.

Chain of rat Peripheral-type Benzodiazepine Receptor (PBR), Tspo (gene 24230) (P16257 whole entry, looked up): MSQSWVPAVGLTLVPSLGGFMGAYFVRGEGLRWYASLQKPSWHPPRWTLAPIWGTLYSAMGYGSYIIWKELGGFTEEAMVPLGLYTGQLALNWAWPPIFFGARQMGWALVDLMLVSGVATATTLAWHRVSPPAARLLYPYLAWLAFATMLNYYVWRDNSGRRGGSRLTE
Chain of chimpanzee Androgen Receptor (AR), AR (gene 747460) (O97775 whole entry, looked up): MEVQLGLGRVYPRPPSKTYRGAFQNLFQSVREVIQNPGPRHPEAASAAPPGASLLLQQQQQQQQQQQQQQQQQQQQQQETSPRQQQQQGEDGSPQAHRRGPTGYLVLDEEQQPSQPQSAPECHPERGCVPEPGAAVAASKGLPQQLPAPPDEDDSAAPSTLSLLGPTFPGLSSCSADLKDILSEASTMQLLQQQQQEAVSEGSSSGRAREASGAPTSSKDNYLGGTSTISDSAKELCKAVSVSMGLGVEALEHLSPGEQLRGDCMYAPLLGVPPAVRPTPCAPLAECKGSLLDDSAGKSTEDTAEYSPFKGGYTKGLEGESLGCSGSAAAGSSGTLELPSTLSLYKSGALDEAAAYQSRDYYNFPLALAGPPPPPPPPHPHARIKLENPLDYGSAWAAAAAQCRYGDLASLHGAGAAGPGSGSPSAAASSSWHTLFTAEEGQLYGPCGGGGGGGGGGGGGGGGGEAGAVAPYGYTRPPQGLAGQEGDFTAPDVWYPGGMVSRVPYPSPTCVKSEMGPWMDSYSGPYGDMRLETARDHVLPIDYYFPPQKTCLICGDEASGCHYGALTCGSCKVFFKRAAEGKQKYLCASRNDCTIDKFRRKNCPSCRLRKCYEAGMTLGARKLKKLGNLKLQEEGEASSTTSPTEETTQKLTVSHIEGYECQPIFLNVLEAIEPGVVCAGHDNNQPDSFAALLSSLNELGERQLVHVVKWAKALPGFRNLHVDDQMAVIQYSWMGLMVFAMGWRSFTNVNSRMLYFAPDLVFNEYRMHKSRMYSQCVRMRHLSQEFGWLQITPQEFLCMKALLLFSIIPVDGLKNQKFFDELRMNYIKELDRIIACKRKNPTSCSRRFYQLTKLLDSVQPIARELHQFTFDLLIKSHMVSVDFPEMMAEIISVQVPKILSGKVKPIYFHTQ
Chain of human Constitutive Androstane Receptor (CAR), NR1I3 (gene 9970) (Q14994 whole entry, looked up): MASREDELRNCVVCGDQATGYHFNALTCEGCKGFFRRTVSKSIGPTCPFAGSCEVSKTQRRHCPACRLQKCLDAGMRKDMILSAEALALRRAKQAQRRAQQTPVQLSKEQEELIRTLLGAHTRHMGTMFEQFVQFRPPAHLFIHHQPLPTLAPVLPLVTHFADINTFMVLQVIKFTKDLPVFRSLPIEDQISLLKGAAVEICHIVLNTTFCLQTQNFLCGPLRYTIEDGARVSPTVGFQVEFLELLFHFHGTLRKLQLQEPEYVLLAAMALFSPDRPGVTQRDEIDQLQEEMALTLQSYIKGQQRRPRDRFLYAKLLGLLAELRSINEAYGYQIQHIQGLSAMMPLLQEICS
Chain of human Peripheral-type Benzodiazepine Receptor (PBR), TSPO (gene 706) (P30536 whole entry, looked up): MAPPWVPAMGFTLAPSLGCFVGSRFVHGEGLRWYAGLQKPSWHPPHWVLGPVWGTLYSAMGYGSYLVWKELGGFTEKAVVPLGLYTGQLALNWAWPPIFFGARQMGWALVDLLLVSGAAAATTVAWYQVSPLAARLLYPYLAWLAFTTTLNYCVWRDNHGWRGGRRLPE
Chain of rat Thyrotropin Releasing Hormone Receptor (TRH), Trhr (gene 25570) (Q01717 whole entry, looked up): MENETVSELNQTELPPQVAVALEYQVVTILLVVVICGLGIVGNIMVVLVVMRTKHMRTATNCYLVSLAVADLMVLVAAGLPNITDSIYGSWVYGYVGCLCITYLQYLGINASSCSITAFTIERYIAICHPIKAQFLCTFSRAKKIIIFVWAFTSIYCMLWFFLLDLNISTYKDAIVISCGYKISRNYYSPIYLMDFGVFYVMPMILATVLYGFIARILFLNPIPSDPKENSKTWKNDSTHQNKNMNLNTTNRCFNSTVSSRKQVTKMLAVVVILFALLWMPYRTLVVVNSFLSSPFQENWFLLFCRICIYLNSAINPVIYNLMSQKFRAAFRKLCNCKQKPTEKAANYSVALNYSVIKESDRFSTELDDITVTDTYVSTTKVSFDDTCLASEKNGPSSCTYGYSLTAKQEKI
Chain of rat Gamma-Aminobutyric Acid Type A Receptor BDZ, alpha 6 site (GABARa6), Gabra6 (gene 29708) (P30191 whole entry, looked up): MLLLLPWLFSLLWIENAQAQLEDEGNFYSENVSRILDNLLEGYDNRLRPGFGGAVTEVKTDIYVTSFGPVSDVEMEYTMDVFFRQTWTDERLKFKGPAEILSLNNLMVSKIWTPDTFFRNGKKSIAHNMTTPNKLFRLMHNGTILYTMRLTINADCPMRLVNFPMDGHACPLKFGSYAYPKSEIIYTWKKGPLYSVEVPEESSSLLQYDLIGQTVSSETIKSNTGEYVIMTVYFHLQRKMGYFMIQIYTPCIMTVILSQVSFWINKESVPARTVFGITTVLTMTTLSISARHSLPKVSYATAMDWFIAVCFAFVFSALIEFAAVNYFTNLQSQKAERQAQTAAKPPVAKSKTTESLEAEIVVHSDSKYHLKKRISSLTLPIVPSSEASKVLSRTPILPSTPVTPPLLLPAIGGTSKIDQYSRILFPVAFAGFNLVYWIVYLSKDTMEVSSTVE
Chain of bovine Gamma-Aminobutyric Acid Type A Receptor Agonist (GABAR Agonist), GABRA1 (gene 780973) (P08219 whole entry, looked up): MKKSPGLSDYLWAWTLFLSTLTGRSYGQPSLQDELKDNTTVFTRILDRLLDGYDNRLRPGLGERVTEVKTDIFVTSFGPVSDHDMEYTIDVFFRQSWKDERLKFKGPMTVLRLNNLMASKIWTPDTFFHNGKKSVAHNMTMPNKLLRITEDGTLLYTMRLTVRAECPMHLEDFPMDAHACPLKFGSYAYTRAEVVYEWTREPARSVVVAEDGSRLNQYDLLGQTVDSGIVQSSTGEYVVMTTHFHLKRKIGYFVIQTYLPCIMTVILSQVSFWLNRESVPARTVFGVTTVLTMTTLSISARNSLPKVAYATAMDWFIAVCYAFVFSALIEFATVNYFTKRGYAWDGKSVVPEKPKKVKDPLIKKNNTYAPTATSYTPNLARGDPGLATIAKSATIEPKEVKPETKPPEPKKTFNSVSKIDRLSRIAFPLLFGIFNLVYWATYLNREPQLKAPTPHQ
Chain of Glutamate receptor ionotropic, kainate 1 (Rattus norvegicus) (P22756 whole entry, looked up): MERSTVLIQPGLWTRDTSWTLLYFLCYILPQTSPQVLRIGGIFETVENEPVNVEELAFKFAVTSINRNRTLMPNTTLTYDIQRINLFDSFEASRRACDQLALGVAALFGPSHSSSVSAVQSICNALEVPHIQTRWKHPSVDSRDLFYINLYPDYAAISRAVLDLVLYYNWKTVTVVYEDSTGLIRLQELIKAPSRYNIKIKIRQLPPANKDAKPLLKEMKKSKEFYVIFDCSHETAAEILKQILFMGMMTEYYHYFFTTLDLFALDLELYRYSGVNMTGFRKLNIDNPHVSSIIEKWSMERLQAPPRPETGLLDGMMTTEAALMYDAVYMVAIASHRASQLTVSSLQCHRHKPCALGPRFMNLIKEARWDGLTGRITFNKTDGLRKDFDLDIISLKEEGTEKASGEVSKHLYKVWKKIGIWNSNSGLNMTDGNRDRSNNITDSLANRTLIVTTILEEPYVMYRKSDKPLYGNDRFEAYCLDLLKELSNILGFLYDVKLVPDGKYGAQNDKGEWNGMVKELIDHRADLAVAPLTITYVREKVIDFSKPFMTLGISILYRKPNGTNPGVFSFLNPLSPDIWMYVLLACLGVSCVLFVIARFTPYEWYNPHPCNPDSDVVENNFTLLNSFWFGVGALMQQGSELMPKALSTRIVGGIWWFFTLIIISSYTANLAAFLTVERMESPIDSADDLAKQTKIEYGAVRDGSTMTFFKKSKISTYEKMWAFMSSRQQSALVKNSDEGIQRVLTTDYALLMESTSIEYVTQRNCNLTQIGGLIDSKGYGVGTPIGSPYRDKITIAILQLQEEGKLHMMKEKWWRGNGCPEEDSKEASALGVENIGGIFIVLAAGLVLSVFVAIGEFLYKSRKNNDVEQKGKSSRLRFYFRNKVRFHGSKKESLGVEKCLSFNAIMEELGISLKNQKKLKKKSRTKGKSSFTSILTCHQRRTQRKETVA
Chain of bovine Estrogen Receptor (ER), ESR1 (gene 407238) (P49884 whole entry, looked up): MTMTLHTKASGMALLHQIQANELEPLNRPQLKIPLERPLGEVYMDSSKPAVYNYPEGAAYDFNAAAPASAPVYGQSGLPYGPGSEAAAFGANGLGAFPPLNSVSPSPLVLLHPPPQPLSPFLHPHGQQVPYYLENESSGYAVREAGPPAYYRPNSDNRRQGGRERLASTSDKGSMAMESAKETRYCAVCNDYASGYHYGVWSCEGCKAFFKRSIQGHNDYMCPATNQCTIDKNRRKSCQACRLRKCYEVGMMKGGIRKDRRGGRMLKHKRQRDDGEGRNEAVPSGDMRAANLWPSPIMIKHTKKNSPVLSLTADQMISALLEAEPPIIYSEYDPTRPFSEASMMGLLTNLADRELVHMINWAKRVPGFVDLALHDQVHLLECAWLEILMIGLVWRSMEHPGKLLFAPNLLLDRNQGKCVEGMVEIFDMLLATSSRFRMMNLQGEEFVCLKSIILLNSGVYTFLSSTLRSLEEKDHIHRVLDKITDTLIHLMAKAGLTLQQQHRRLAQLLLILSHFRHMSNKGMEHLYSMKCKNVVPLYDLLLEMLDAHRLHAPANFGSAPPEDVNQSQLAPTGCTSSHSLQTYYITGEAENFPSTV
Chain of rat Gamma-Aminobutyric Acid Type A Receptor, Non-Selective (GABAR-NonSelective), Gabra1 (gene 29705) (P62813 whole entry, looked up): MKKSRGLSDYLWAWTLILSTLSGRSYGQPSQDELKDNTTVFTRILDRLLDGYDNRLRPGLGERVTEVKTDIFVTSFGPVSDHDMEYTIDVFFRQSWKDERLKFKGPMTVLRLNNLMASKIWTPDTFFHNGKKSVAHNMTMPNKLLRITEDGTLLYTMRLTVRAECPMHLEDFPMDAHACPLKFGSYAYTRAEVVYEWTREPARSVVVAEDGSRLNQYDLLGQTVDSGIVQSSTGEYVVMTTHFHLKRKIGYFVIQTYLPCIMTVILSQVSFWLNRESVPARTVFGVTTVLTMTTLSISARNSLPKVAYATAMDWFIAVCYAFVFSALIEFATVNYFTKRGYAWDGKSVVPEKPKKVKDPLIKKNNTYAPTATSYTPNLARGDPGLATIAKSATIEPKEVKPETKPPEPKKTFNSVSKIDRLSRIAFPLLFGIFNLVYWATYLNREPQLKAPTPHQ

For `CCS(=O)(=O)c1cccnc1S(=O)(=O)NC(=O)Nc1nc(OC)cc(OC)n1`, the compound was called inactive in test [1].
As to `CC[C@H](C)[C@H]1O[C@]2(C=C[C@@H]1C)C[C@@H]1C[C@@H](C/C=C(\C)[C@@H](O[C@H]3C[C@H](OC)[C@@H](O[C@H]4C[C@H](OC)[C@@H](O)[C@H](C)O4)[C@H](C)O3)[C@@H](C)/C=C/C=C3\CO[C@@H]4[C@H](O)C(C)=C[C@@H](C(=O)O1)[C@]34O)O2` (tested in a mixture with another compound), the half-maximal activity concentration (AC50) in test [2] was 0.363 µM (active); in [4], 15.5 µM (active); in test [6], 0.494 µM (active); in the test with NCBI gene 100848466 it was 6.14 µM (active); in [7] it was 10.1 µM (active); in [9], 5.41 µM (active). The outcome in [3], in test [5] and in test [8] was inactive.
Consider `C#CCN1C(=O)COc2cc(F)c(N3C(=O)C4=C(CCCC4)C3=O)cc21`, for which the compound was classed as inactive in test [10].
As for `CN1CSC(=S)N(C)C1`, the outcome in test [10] and in [7] was inactive.
Turning to `O=C(O)COc1ccc(Cl)cc1Cl`, the compound was classed as inactive in [2] and in test [11].
Take `O=[N+]([O-])/N=C1\NCCN1Cc1ccc(Cl)nc1`: the call (in test [2]; in test [3]; in test [12]; in the test on NCBI gene 100848466) was inactive.
As for `COP(=O)(OC)OC=C(Cl)Cl`, the compound was classed as inactive in test [2].
On to `O=[N+]([O-])c1c(Cl)c(Cl)c(Cl)c(Cl)c1Cl`, for which the result (in test [10]; in [3]; in the test on NCBI gene 100848466; in [7]; in test [8]) was inactive.
As to `Oc1cc(Cl)ccc1Oc1ccc(Cl)cc1Cl`, the compound was classed as inactive (in test [2]; in test [3]; with NCBI gene 100848466). The AC50 is 5.64 µM (active) and 25.5 µM (active) and 9.13 µM (active) in test [3]; 12.4 µM (active) and 15.3 µM (active) and 12.2 µM (active) in test [9].
Consider `CCN(CC)C(=O)SCc1ccc(Cl)cc1`, for which the figures for the AC50 in test [2] and in [3] were 22.2 µM (active) and 13.5 µM (active), respectively.
Turning to `CCOCN(C(=O)CCl)c1c(C)cccc1CC`, the AC50 is 1.88 µM (active) in [2], 1.45 µM (active) in test [3], 13.9 µM (active) in test [7] and 15.5 µM (active) in [9]. Moreover, the compound was classed as inactive in test [13].
On to `CCCN(CCOc1c(Cl)cc(Cl)cc1Cl)C(=O)n1ccnc1`, for which, in test [1], the compound was classed as inactive. The AC50 was 2.59 µM (active) in test [2]; 8.01 µM (active) in test [14]; 0.0539 µM (active) in test [3]; 5.4 µM (active) with NCBI gene 100848466; 32 µM (active) in test [7]; 19.7 µM (active) in [9].
Turning to `CNC(=O)CSP(=S)(OC)OC`, the result (in test [2]; in test [3]; in the test with NCBI gene 100848466) was inactive.
Regarding `CC(C)OC(=O)Nc1cccc(Cl)c1`, the values for the AC50 in [2] and in [3] were 17.1 µM (active) and 4.63 µM (active), respectively. In addition, in test [15], the outcome was inactive.
Take `O=S(=O)(O)C(F)(F)C(F)(F)C(F)(F)C(F)(F)C(F)(F)C(F)(F)C(F)(F)C(F)(F)F`: the call in test [16], in test [3] and in test [12] was inactive. Moreover, the AC50 with NCBI gene 100848466 was 25 µM (active) [middle of 5 runs]; in [9], 5.81 µM (active).
For the compound `CCC(C)Nc1c([N+](=O)[O-])cc(C(C)(C)C)cc1[N+](=O)[O-]` (configuration not stated), in test [16], the outcome was inactive.
For the compound `COC(=O)c1ccccc1S(=O)(=O)NC(=O)Nc1nc(C)nc(OC)n1`, in [2], the compound was called inactive.
As to `O=C(Nc1ccccc1)Nc1cnns1`, in [17], the compound was classed as inactive. Besides, in [15], the AC50 was 3.68 µM (active).
As to `CC(C)N(C(=O)COc1nnc(C(F)(F)F)s1)c1ccc(F)cc1`, the AC50 is 0.27 µM (active) in [2] and 0.0248 µM (active) in test [3].
Turning to `ClC1C(Cl)C(Cl)C(Cl)C(Cl)C1Cl` (configuration not stated), the outcome (in test [10]; in [2]; in [11]; in test [3]; with NCBI gene 100848466) was inactive. For the same compound, the AC50 in test [3] is 14.1 µM (active).

The values are drawn from PubChem BioAssay (EPA / NIEHS).
